Reference: PubChem BioAssay AID1851 (National Center for Advancing Translational Sciences (NCATS), 2009)
Screen size: about 16,000 compounds; about 5,800 (36%) were called active. Inconclusive results (about 23%) are left out. Calls follow the shape of the dose curve; as a rule, active = well fitted curve in the direction sought with a large enough effect; inconclusive = small, poorly fitted or top-dose-only effect, or effect the other way; inactive = no such curve, though single readings can be large or run the other way. The list shows a part of the results.

What follows are compounds tested against Cytochrome P450 2C19 (Homo sapiens) (UniProt P33261) (assay: Cytochrome panel assay with activity outcomes). Conditions: recombinant CYP, pro-luciferin dealkylation, luminescence, p450-cyp2c19; series mostly up to 57.1 µM; activity, negative = inhibition: at the top concentration.
% is scaled to controls: 0 for no effect and ±100 for the full control effect.

Sequence of Cytochrome P450 2C19 (Homo sapiens) (P33261 whole entry, looked up): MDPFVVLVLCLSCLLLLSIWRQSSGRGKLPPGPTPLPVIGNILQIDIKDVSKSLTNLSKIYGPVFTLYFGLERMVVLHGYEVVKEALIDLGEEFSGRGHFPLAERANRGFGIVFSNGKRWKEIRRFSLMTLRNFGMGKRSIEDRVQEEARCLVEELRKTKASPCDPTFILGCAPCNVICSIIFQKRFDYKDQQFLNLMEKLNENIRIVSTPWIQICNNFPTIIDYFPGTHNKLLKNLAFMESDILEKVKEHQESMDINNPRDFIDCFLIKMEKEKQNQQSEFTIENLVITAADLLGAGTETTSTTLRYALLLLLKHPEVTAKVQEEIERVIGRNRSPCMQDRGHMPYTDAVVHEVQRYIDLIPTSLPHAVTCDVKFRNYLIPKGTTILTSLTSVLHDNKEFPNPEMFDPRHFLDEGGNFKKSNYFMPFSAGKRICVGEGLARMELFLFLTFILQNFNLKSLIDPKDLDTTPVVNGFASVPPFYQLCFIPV

Structure (SMILES)	activity, negative = inhibition	AC50
Cc1c(CCO)c(=O)n(C)n1C(=O)c1ccc(F)cc1	–	17.8 µM (active)
CNc1cc(CSC)nc(SCc2ccc(Cl)c(Cl)c2)n1	–	0.794 µM (active)
COC(=O)c1cccc(NC(=O)Nc2ccc(Cl)c(Cl)c2)c1	–	3.98 µM (active)
Cc1cc(/C=N\NC(=O)c2cccs2)c(C)n1-c1ccc2ncccc2c1	-70.7% (inactive)	–
N[C@H](CCC(=O)NCS(=O)(=O)O)C(=O)O	-6.82% (inactive)	–
CO[C@@H]1/C=C\O[C@]2(C)Oc3c(C)c(O)c4c(O)c(cc(O)c4c3C2=O)NC(=O)/C(C)=C\C=C/[C@H](C)[C@@H](O)[C@H](C)[C@H](O)[C@H](C)[C@H](OC(C)=O)[C@@H]1C	-13.1% [at 11.4 µM] (inactive)	–
COc1ccc(N2CC(C(=O)Nc3cc(C)on3)CC2=O)cc1 (stereo not given)	16.6% (inactive)	–
CC(C)NC(=O)N1CCC2(CC1)CCN(C(=O)c1ccco1)CC2	18% (inactive)	–
COc1ccccc1N1CCN(CCCCNC(=O)c2ccc(-c3ccc(C(C)=O)cc3)cc2)CC1	–	15.8 µM (active)
CC(C)Cn1c(SCc2nc3ccccc3c(=O)[nH]2)nc2ccccc2c1=O	–	2.51 µM (active)
Cn1cc(-c2nc3cnc(N4CCNCC4)nc3n(Cc3ccc(F)cc3)c2=O)c2ccccc21	–	7.94 µM (active)
Cc1ccc2nc(SCC(=O)c3ccc4c(c3)OCO4)[nH]c2c1	–	2.82 µM (active)
COc1cnc(-c2ccccc2)nc1Oc1cccc(C)c1	–	7.94 µM (active)
CCc1cc2c(=O)c(-c3nc4ccccc4[nH]3)coc2cc1OC(=O)N1CCOCC1	–	15.8 µM (active)
CS(=O)(=O)Nc1cccc(-c2ccc3ncnc(NCc4cccnc4)c3c2)c1	–	0.0501 µM (active)
N[C@@H](Cc1cnc[nH]1)C(=O)O	36.4% (inactive)	–
CS(=O)(=O)Nc1c(O)ccc2c1CCC[C@H]2C1=NCCN1	-7.17% (inactive)	–
O=c1c(-c2cc(F)cc(F)c2)nc2cnc(N3CCOCC3)nc2n1C[C@H]1CCCO1	2.14% (inactive)	–
CN(C)c1ncc2nc(-c3ccc(Cl)cc3)c(=O)n(C)c2n1	-8.52% (inactive)	–
CN(C)c1ccc(-c2nc(NCCc3cnc[nH]3)c3ccccc3n2)cc1	–	1.58 µM (active)
CSc1nc2cc(S(=O)(=O)N3CCCCC3)ccc2s1	–	1.26 µM (active)
CCNC(=O)c1ccc(-n2nc(C)cc2-c2ccccc2)cc1	–	11.2 µM (active)
CN(C)CCCN1c2ccccc2Sc2cnccc21	34.5% [at 11.4 µM] (inactive)	–
CCN(CC)S(=O)(=O)c1ccc(OC)c(NC(=O)c2cc([N+](=O)[O-])ccc2Cl)c1	-26.7% (inactive)	–
Cc1cc(C)cc(-n2nnnc2SCC(=O)Nc2nc(-c3ccc(Cl)cc3)cs2)c1	–	3.55 µM (active)

Structure (SMILES)	activity, negative = inhibition	AC50
Cc1cc(=O)oc(C)c1C(=O)NCCCN1CCN(c2ccc(F)cc2)CC1	-1.77% (inactive)	–
C=CCC(NCc1ccco1)c1ccc(OC)cc1 (stereo not given)	–	5.01 µM (active)
COc1ccc(CNc2cc(-c3ccccc3CN(C)C)ncn2)c(OC)c1	4.98% (inactive)	–
NC(N)=Nc1nc2ccc([N+](=O)[O-])cc2[nH]1	-5.76% [at 11.4 µM] (inactive)	–
Cc1noc(C)c1C(=O)N1CCC[C@@]2(CCN(C(=O)Nc3cccc(F)c3)C2)C1	5.9% (inactive)	–
Cc1csc(NC(=O)CCNS(=O)(=O)c2ccc3c(c2)c(=O)n(C)c(=O)n3C)n1	7.51% (inactive)	–
Cc1ccc2[nH]c3c(c2c1)CN(C(=O)CN1c2ccc(F)cc2CCC1C)CC3 (stereo not given)	–	3.55 µM (active)
Cc1ccc(NC(=S)N2CCN(C3CCCCC3)CC2)cc1	–	6.31 µM (active)
O=C(c1cc(C(F)(F)F)cc(C(F)(F)F)c1)N1CCC2(CC1)CCN(c1ccccn1)CC2	-32.3% (inactive)	–
C#CCSc1nncn1C(=O)/C=C/c1ccccc1	–	15.8 µM (active)
CC(C)(C)c1cc(C(=O)O)c(CN2CCCCC2)o1	-27.2% (inactive)	–
CCCn1nnc(NC(=O)Cc2ccccc2)n1	–	10 µM (active)
Nc1c(S(=O)(=O)c2ccccc2)c2nc3ccccc3nc2n1Cc1ccco1	–	7.08 µM (active)
c1ccc(CCN2CCN=C2Cc2ccccc2)cc1	7.77% [at 11.4 µM] (inactive)	–
COc1cc([C@H](O)C(=O)O)ccc1O	-11.8% (inactive)	–
CCOC(=O)n1c(=O)n(Cc2ccccc2Cl)c2ccccc21	–	0.282 µM (active)
N#C/C(=C\c1cn[nH]c1-c1ccccc1)C(=O)NC1CCCCCC1	–	17.8 µM (active)
O=c1c2ccccc2c(-c2ccccc2)nn1Cc1ccc(Cl)cc1	–	1.12 µM (active)
Cc1noc(C)c1-c1nc(N2CCOCC2)c2ccccc2n1	-15.4% (inactive)	–
CO[C@@H]1COC(=O)C/C=C\[C@@H](C)[C@H](OC)COC(=O)[C@@H](C)COC(=O)C/C=C\[C@H]1C	4.43% [at 11.4 µM] (inactive)	–
O=C(NCC(c1cccs1)N1CCOCC1)c1ccco1 (stereo not given)	–	8.91 µM (active)
CCOC(=O)c1c(C)[nH]c(C)c1C(=O)COC(=O)c1ccc(S(=O)(=O)N(CC)CC)cc1	–	1.12 µM (active)
Cc1ccc(C(=O)N2C3C=CC(C3)C2(C(F)(F)F)C(F)(F)F)cc1 (stereo not given)	–	15.8 µM (active)
CCCSC1=C(C#N)C(c2cccnc2)C(C(=O)OCC)=C(c2ccccc2)N1 (stereo not given)	–	14.1 µM (active)
CCCCNC(=O)C1C2C=CC3(CN(Cc4ccccc4Cl)C(=O)C13)O2 (stereo not given)	–	20 µM (active)
